Test results from PubChem BioAssay AID540317 (National Center for Advancing Translational Sciences (NCATS), 2011).
The whole screen tested about 390,000 compounds, of which about 2,200 (0.56%) were called active. About 3% were inconclusive and are not listed. The full list was thinned out, with actives kept by preference. Values without a mark were called inactive. Calls follow the shape of the dose curve; as a rule, active = well fitted inhibition curve with a large enough effect; inconclusive = small, poorly fitted or top-dose-only effect; inactive = no such curve, though single readings can be large or run the other way.

biological target: Chromobox protein homolog 1 (Homo sapiens) (UniProt P83916); assay: HTS for Inhibitors of HP1-beta Chromodomain Interactions with Methylated Histone Tails; conditions: AlphaScreen HP1-beta / biotin-H3K9me3 peptide binding; series mostly up to 114 µM; activity change, negative = inhibition: at the top concentration; also: nearly all actives have a fitted effect of over 70% in size
From the text: As our understanding of epigenetics expands, it is becoming clear that players in this field are potential targets for drug development. This area of epigenetic therapy has established applications for the treatment of cancer and neurological diseases. We have been involved in this field for a number of years and have performed high-throughput screens to identify the first small molecule inhibitors of protein methyltransferases. These methyltransferases target multiple substrates, and thus regulate many arms of an epigenetic pathway. The methylation of different substrates often generates docking sites for effector proteins that harbor binding domains (chromo, tudor, PHD, MBT and ANK repeats). It has been proposed that the binding sites generated for different proteins by these post-translational modifcations mediate downstream effects on chromatin. Consistent with this theory, di- and tri-methylation of histone H3K9 facilitates the binding of heterochromatin protein HP1. The HP1 protein harbors a chromodomain that is responsible for the methyl-dependent interaction between HP1 and lysine 9 of histone H3. HP1 was first described in flies as a heterochromatin associated protein that can regulate gene silencing. It harbors a chromodomain that binds H3K9me3. In addition, it harbors a chromoshadow domain that interacts with a large number of proteins that are involved in heterochromatin formation and gene repression. There are three highly related HP1 isoforms. All three variants are associated with pericentric heterochromatin and it is not clear whether they have specific or redundant functions. MPP8 is also involved in the repression of gene in euchromatic regions (unpublished data) and like HP1 its chromodomain binds H3K9me3. MPP8 harbors an ankyrin repeat region that is likely involved in binding and recruiting interacting proteins with transcriptional repressive function, much like the chromoshadow domain of HP1 does. We hypothesize that by inhibiting specific protein-protein interactions we will be able to develop compounds that block a single arm of an epigenetic pathway. The specificity attained by blocking a single protein-protein interaction will be far greater than that attained by blocking the enzyme that regulates one of many interactions. Low-affinity protein-protein interactions (Kd in the single- to double-digit micromolar range) such as those discussed here have been very difficult to assay by traditional techniques such as fluorescence polarization or fluorescence resonance energy transfer. We have developed a sensitive chemiluminescence-based assay (Quinn, et al. 2009), which serves as the starting point for this project. The following is a validation assay to identify lead compounds that can block methyl-dependent protein-protein interactions (specifically HP1-beta), which can be used as probes to analyze these methyl-driven interactions and perhaps even developed into targeted epigenetic therapies. NIH Chemical Genomics Center [NCGC] NIH Molecular Libraries Probe Centers Network [MLPCN] MLPCN Grant: DA031087 Assay Submitter (PI): Mark Bedford, University of Texas, Medical Anderson Cancer Center, TX
To each well, 2 uL of HP1-beta protein (final 50 nM) and 1 uL biotinylated histone peptide trimethylated at Lys9 [b-H3(1-18)K9me3] (final 50 nM) was added in 1x PBS buffer, pH 7.4, containing 0.01% Tween-20 using a nanoliter dispenser. Formation of a protein-peptide complex proceeded at room temperature for 30 min. A Kalypsys pin-tool was employed to transfer 23 nL of library compound solution in DMSO to each well. Aurintricarboxylic acid (ATA) was used as an intraplate control with a 12-point titration in duplicate. Following a 30 min incubation of the protein-peptide complex with compounds at room temperature, a mixture of 40 ug/mL each streptavidin-coated donor and nickel chelate acceptor AlphaScreen beads (final 10 ug/mL) was added in a 1 uL dispense for a final volume of 4 uL. […]
Potency is read from the fitted curve at half-maximal effect.

Chain of Chromobox protein homolog 1 (Homo sapiens) (P83916 whole entry, looked up): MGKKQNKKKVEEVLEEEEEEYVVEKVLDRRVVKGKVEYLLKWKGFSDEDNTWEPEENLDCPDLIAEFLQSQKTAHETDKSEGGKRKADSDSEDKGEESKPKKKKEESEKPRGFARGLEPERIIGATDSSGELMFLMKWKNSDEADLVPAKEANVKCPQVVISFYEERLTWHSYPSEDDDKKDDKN

| SMILES | activity change, negative = inhibition | Potency |
| --- | --- | --- |
| c1ccc(CC2CCCCN2)cc1 (stereo not given) | 14.8% |  |
| O=C(O)C1CSC(c2cccnc2)N1 (stereo not given) |  | 17.8 µM (active) |
| CN(C(=O)CSc1nc2ccc(NC(=O)COc3ccccc3)cc2s1)c1ccccc1 | 43% |  |
| O=C(Cc1ccc(Cl)cc1)NCCN1CCN(C(=O)Cc2ccc(Cl)cc2)CC1 | 42.7% |  |
| Cc1cc(C)c2c(c1)NP(=S)(c1ccccc1)N2 (stereo not given) |  | 50.1 µM (active) |
| COc1ccc(N2C(=O)/C(=C/c3ccco3)C(=O)NC2=S)cc1 |  | 14.1 µM (active) |
| CCN(CC)c1ccc(C2C(C(N)=O)=C(C)Nc3nc(SCc4ccccc4)nn32)cc1 (stereo not given) | 33.2% |  |
| Brc1cc(Br)c(Oc2cc(Br)c(Br)cc2Br)cc1Br | 76.4% |  |
| COc1cccc(N2C(=O)NC(=O)/C(=C\c3ccc([N+](=O)[O-])s3)C2=O)c1 |  | 31.6 µM (active) |
| CCc1ccc(C2C(C#N)=C(N)Oc3n[nH]c(CC(=O)OC)c32)cc1 (stereo not given) | 42.7% |  |
| CCn1cc2nc(SCc3ccccc3Cl)n(CCc3ccccc3)c(=O)c2n1 | 38.9% |  |
| C[C@H]1CN([C@@H](C)CO)C(=O)Cc2cc(NC(=O)Cc3ccccc3)ccc2O[C@H]1CN(C)S(=O)(=O)c1cccs1 | 47.4% |  |
| COc1ccccc1CN1CCN(C(=O)Cc2ccccc2)CC1 |  | 14.1 µM (active) |
| c1ccc(CCNC2CCCCCC2)cc1 | -14.7% |  |
| CC(=O)c1ccc(OC(=O)N2CCOCC2)cc1 | 60% |  |
| O=C(c1ccccc1[N+](=O)[O-])N1CCC2(CC1)OCCO2 | 32% |  |
| Cc1ccc2c(c1)C1CN(C)CCC1N2C(=O)c1ccccc1NS(=O)(=O)c1ccc(F)cc1C (stereo not given) | 39.3% |  |
| COc1cc(Cl)ccc1Nc1ncc(C(=O)N2CCN(c3ccccc3OC)CC2)c2ccccc12 | 64.1% |  |

| SMILES | activity change, negative = inhibition | Potency |
| --- | --- | --- |
| Nc1nc(NC(=O)/C=C/c2ccc(F)cc2)nn1-c1ccccc1 | 40.4% |  |
| Cc1ccsc1/C=N/NC(=O)Cc1cc(=O)[nH][nH]1 | 66.6% |  |
| C=CCOC(=O)c1ccccc1C(=O)OCC=C | 39.4% |  |
| O=c1c2ccccc2ccc2ccc(P(=O)(O)O)cc12 | 46.3% |  |
| CCOc1ccc(S(=O)(=O)NCc2ccc3c(c2)OCO3)cc1C | 64.4% |  |
| O=C(OCC(=O)c1cccs1)C1=COCCO1 | 30.1% |  |
| O=C(Cc1ccccc1)N1CCN(C2CCCCCC2)CC1 |  | 79.4 µM (active) |
| COc1ccc(CNC(=O)c2cc3c(-c4ccccc4F)nn(C)c3s2)c(OC)c1 | 51.6% |  |
| O=c1[nH]c(=S)[nH]c(O)c1/C=C1\C=Nc2ccccc21 | 42.9% |  |
| CCOC(=O)CNC(=O)N1c2ccccc2Sc2ccccc21 | 52.7% |  |
| CCOCCCNC(=O)c1c(NC(=O)c2nc(SC)ncc2Cl)sc2c1CCCC2 | 44.8% |  |
| O=C(Cc1ccccc1[N+](=O)[O-])N1CCN(Cc2ccc3c(c2)OCO3)CC1 | 23.3% |  |
| O=C(O)c1cc[c]([Sb](=[O])([OH])[OH])cc1[N+](=O)[O-] |  | 0.794 µM (active) |
| O=C(CSc1ccccc1)Nc1ccc(C(=O)Nc2cccc(O)c2)cc1 | 61.2% |  |
| Cc1cc2n(n1)C(c1cc(C(C)(C)C)c(O)cc1O)Nc1ccccc1-2 (stereo not given) | 42.3% |  |
| CCc1ccccc1NC(=O)c1sc2nc3c(cc2c1N)CN(Cc1ccccc1)CC3 | 39.4% |  |
| O=C(COc1ccccc1Cl)Nc1ccc2nc(SCC(=O)N3CCCC3)sc2c1 | 35.7% |  |
